In all, about 87,000 compounds went through this assay and about 360 (0.41%) were called active. What follows is part of a selection rich in actives, with near analogues and random picks from the rest. A number with no mark means an inactive call. No stated cut-off is given here; in the data, active means cytotoxicity above about 50%; inactive means the rest.
Experiment: HT1080 cell viability loss – fluorescence readout (AID 620);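 further: cells exposed to compound overnight then 4 h with Alamar Blue; 0% = vehicle DMSO and 100% = killing control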
Settings: at 10 µM, hits give high values

| SMILES | cytotoxicity |
| --- | --- |
| CC(=O)Oc1ccc(C)cc1-n1nc2ccccc2n1 | -18.3% |
| O=C(CC1(O)C(=O)Nc2cc(Cl)cc(Cl)c21)c1ccccc1O (stereo not given) | -66.6% |
| Cn1c(-c2sc(=S)n(-c3ccccc3)c2N)nc2ccccc21 | -7.2% |
| CNC(=S)NN(c1ccccc1)c1ccccc1 | 30.1% |
| CS(=O)(=O)N(CC(=O)N1CCCCC1)c1sc2c(c1C#N)CCCC2 | 15.6% |
| COC(=O)C1=C(COc2ccccc2)NC(=O)NC1c1ccc2ccccc2c1 (stereo not given) | -5.7% |
| COc1ccc(NC(=O)c2nc3nccc(C)n3n2)cn1 | 10.5% |
| COc1ccc(Cl)cc1NS(=O)(=O)c1ccc(S(=O)(=O)N2CCCC2)cc1 | -1.1% |
| CC(=O)N1[C@H](Cc2ccccc2)C=C[C@]1(C)C(=O)NCc1ccc(C)o1 | -2.9% |
| CC(=O)NC1=NN(C(C)=O)C(C)(c2cccs2)S1 (stereo not given) | 65.3% (active) |
| Cc1ccc(Nc2cc(C)nn2-c2nc(C)cc(C)n2)cc1 | -13.7% |
| COc1ccc(C2=Nn3c(nnc3-c3ccccc3)SC2)cc1OC | 11.6% |
| COc1ccc(NC(=O)c2ccc(-n3nc(C)cc3C)cc2)cc1OC | -17.7% |
| COc1cccc(-c2cc(C(=O)Nn3cnnc3)c3ccccc3n2)c1 | 11.6% |
| CCSc1nnc(NC(=O)c2ccccn2)s1 | -11% |
| CCn1ncc(Br)c1C(=O)NC(C)c1ccccc1 (stereo not given) | 9% |
| Cc1ccc(CN2CCN(C(=O)CCN3C(=O)c4ccccc4C3=O)CC2)cc1 | 6.3% |
| Cn1c(=N)n(CC(=O)O)c2ccccc21 | 0.2% |
| COc1ccc(-n2nnnc2-c2cccnc2)cc1 | -4.2% |
| C/C(=N\NC(=O)c1ccccn1)C12CC3CC(CC(C3)C1)C2 | -0.9% |
| CCn1c(SCc2ccccc2)nnc1-c1ccc(S(=O)(=O)N2CCCCC2)cc1 | -8.1% |
| CCCCS(=O)(=O)c1sc2nc(C)cc(C)c2c1N | 12.9% |

| SMILES | cytotoxicity |
| --- | --- |
| O=C(C1c2ccccc2Oc2ccccc21)N1CCN(c2ccc(Cl)cc2)CC1 | -1.1% |
| COc1ccc(-c2cc(-c3cccs3)c(C#N)c(SCC(=O)NCc3ccccc3)n2)cc1 | -5.2% |
| CC1CCN(S(=O)(=O)c2ccc3c(c2)C(=NO)c2cc(S(=O)(=O)N4CCC(C)CC4)ccc2-3)CC1 | 4.2% |
| CCC(=O)N1CCN(c2ccc(NC(=O)c3cc4ccccc4o3)cc2Cl)CC1 | 96.3% (active) |
| COc1ccc2cc(-c3nc4ccccc4n3C)c(=O)oc2c1 | -1.5% |
| COc1ccccc1-c1nnc2sc(-c3cc4ccccc4o3)nn12 | 53.5% (active) |
| CC(=O)Nc1ccc2nc(-c3ccccn3)[nH]c2c1 | 7.2% |
| CCOc1ccc(S(=O)(=O)N2c3ccccc3CC2C)cc1 (stereo not given) | 74.1% (active) |
| Cc1cc(C(=O)CNCc2ccco2)c(C)n1-c1ccc(F)cc1 | 2.4% |
| Cc1c(C(=O)OCc2ccccc2)[nH]c2c1C(=O)CC(c1ccco1)C2 (stereo not given) | 67.8% (active) |
| O=C(NCc1ccccc1)C1CCN(S(=O)(=O)N2CCCCCC2)CC1 | -5.9% |
| O=C(Cc1cn2ccsc2n1)OCc1nc2ccccc2s1 | -1.1% |
| CCN(CC)c1ccc2c(c1)OC(N)=C(C#N)C2c1cccnc1 (stereo not given) | 67.5% (active) |
| Cc1cccc2cc(CN(CCN3CCOCC3)C(=O)Nc3ccccc3F)c(=O)[nH]c12 | 13.6% |
| COc1ccc(NC(=O)CSc2nnc(-c3ccccc3C)n2C)cc1 | 3% |
| Cc1cc(NC(=O)c2oc3ccccc3c2C)ccc1-n1cnnn1 | 75.3% (active) |
| COc1ccc(NC(=O)CC(=O)Nc2ccc(OC)cc2OC)c(OC)c1 | -3.5% |
| COC(=O)CNC(=O)[C@@]1(C)C=C[C@@H](Cc2ccccc2)N1C(C)=O | -25% |
| CCOc1ccc(OCC)c(NC(=O)CN(C)S(=O)(=O)c2cnc[nH]2)c1 | 11.3% |
| OCCN1CCN(Cc2cc(Cl)c3cccnc3c2O)CC1 | -4.1% |
| O=C(Nc1nnc(C(F)(F)F)s1)c1cccnc1 | 24% |
| CCOc1ccc(NC(=O)CSc2nnc(C)n2CC2CCCO2)cc1 (stereo not given) | -2.7% |

| SMILES | cytotoxicity |
| --- | --- |
| CCCCN(CCCC)S(=O)(=O)c1ccc(OC)c2ncccc12 | 32.7% |
| C[C@@H](C(=O)NCCc1c[nH]c2ccccc12)[C@@H]1C[C@@]1(C)[C@@H](NC(=O)OCc1ccccc1)c1ccccc1 | 0.9% |
| O=C(O)CCc1ccc(-c2cccs2)n1CCC(=O)O | -6.8% |
| N=c1c(C(=O)NC2CCCC2)cc2c(=O)n3ccccc3nc2n1C1CCCC1 | 7.6% |
| COc1cccc(N2CCN(c3ncnc4c3[nH]c3ccc(F)cc34)CC2C)c1 (stereo not given) | 54.2% (active) |
| O=C(CCc1nc(-c2ccccc2)no1)NCc1ccco1 | 6.9% |
| Cc1[nH]nc(SCC(=O)N2CCC(C)CC2)c1[N+](=O)[O-] | 0.7% |
| CCOc1ccc(-c2nnc3sc(-c4ccccc4OC)nn23)cc1 | 22% |
| CN1C(=O)CSc2ccc(NC(=O)N3CCN(c4ccccn4)CC3)cc21 | -6.2% |
| Cc1ccc(NC2=NC3(CCCCC3)N=C(N)N2)c(C)c1 | 33% |
| Cn1nnnc1Sc1ncnc2scc(-c3ccc(F)cc3)c12 | 20% |
| CC(C)C[C@H](NC(=O)N1CCN(c2ccccc2)CC1)C(=O)O | 6.2% |
| COC(=O)c1[nH]c2c(c1C)C(=O)CC(c1cccs1)C2 (stereo not given) | 58.6% (active) |
| COc1ccc(-c2noc(CN3CCCCC3)n2)cc1OC | 11.9% |
| COc1ccc(NC(=O)c2cc(=O)c3ccccc3o2)cn1 | 7% |
| Cc1nc(CSc2nc3[nH]ncc3c(=O)n2-c2ccccc2)cs1 | -1.5% |
| O=C(O)C1CC=CCC1C(=O)Nc1ccc(S(=O)(=O)N2CCCc3ccccc32)cc1 (stereo not given) | -8.5% |
| CN1CC2=Cc3ccccc3OC23Oc2ccccc2C=C3C1 | 51.7% (active) |
| O=C(O)C1C2CCC(O2)C1C(=O)Nc1cnn(Cc2ccccc2)c1 (stereo not given) | 13% |
| NC(=O)C1CCN(C(=S)c2cccs2)CC1 | 8.7% |
| CCn1cnc2scc(-c3ccccc3)c2c1=O | 6% |
